In the emibetuzumab library of Makowski et al. (2022):
The other results are listed elsewhere or left out. The true hit rate is not given.

B1: VH:VL chains; a variant is named by its letters at X, in order (parent)
chain 1: QVQLVQSGAEVKKPGASVKVSCKASGYTFTDYXMHWVRQAPGQGLEWMGXVNPNXXXTTYNQKFEGRVTMTTDTSTSTAYMELRSLRSDDTAVYYCARXNXLDXWGQGTTVTVSS
chain 2: DIQMTQSPSSLSASVGDRVTITCSVSSSVSSIYLHWYQQKPGKAPKLLIYSTSNLASGVPSRFSGSGSGTDFTLTISSLQPEDFATYYCQVYSGYPLTFGGGTKVEIK

Variants of: B1
Assay: yeast display scFab, FACS + sequencing
Settings: with MET
How it was run: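 Heavy-chain CDR mutant scFab yeast surface library, enriched by two magnetic rounds on HGFR-Fc-coated Protein A beads and then by FACS. Cells were labelled with 1 nM HGFR-Fc in PBSB with 1% milk and anti-Myc for 3 h at room temperature, and the top 50% antigen-positive cells were gated. Round-3 sorted and input populations were deep sequenced in two replicates. Antigen binding call: positive if a sequence occurred in both antigen-positive samples, negative if it occurred only in input.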

Variant | antigen binding call
DKGEGDLA | no binding
VEEEGSGA | no binding
YRRGSSAV | binds
YRREGSVV | binds
DRRGSDAV | no binding
YRRGGSAV | binds
YRREGSAV | binds
YKREGSAV | no binding
VATRAVGA | no binding
VKGRSDAS | no binding
DTGGGDAA | no binding
VRRGSSAV | binds
FTREASAV | no binding
VRRGSDGV | no binding
FRRGSSAV | binds
VTTKSSAV | no binding
VRTEDDWY | no binding
SEEEGDVA | no binding
YTTGGDVA | no binding
VTAGDDGS | no binding
DTTGSDVF | no binding
YRTRSAAV | binds
YRTRSSAV | binds
YRRRGASF | binds

Variant | antigen binding call
YRRRGSSF | binds
STGGNDAD | no binding
YKGKGALA | binds
YKGKGFGA | no binding
YKAGGFGA | no binding
YKAGGALA | binds
YKGEGDLA | no binding
YKGKGSLA | binds
FAAETDVF | no binding
AARADDWD | no binding
DTGEDDVY | no binding
SAGEGSLV | no binding
DRAETDVY | no binding
SAAGGASD chain 1 L45S | no binding
YTTKSDGV | no binding
VTGTGDGA | no binding
STGGDDGA | no binding
FARAAALD | no binding
FREGGALD | binds
FRRGGALD | binds
DARGGSLD | no binding
FRRGGSLD | binds
YRRGGALD | binds
YARGGDLD | no binding

Variant | antigen binding call
VEKEGDGA | no binding
AKAGSYGV | no binding
FRAEGSLD | binds
ATGRASLD | no binding
FRGGGSLD | binds
FRGGGDWD | no binding
ARRGSSLD | binds
FRKGGSLD | binds
YTEGDDWY | no binding
SEARSDGF | no binding
DAKENDVA | no binding
YTGGDDVD | no binding
FRKGTALD | binds
FREKGDLA | binds
FRGKGAGA | binds
FRTKSDLA | no binding
FRGKGSLA | binds
VKEKGDLA | no binding
FKGKGFGA | no binding
FRGKGSGA | binds
FKGKGSGA | no binding
DAKKNASF | no binding
VTREGAVA | no binding
YTEGDDGA | no binding

Variant | antigen binding call
FRGKGAAA | binds
FRGKSAAA | binds
VTGRAAWV | no binding
YRRRGDVY | binds
YTERGDVY | no binding
YRAGDDVY | no binding
YRRRGFWY | no binding
YRRRGAVY | binds
STTGSASF | no binding
FKGRGSLS | binds
FKGRGSSS | binds
FKGRDSGS | no binding
VGATSVSF | no binding
YARADDGS | no binding
VEAGDAGS | no binding
DAEKGAWA | no binding
YRTRDALV | binds
YRGRDYGV | no binding
YRTRDDVY | no binding
YRGRDALV | binds
FRGRDDLV | no binding
ARGRDAWV | no binding
DRGRDDVV | no binding
VRTEDAWV | no binding

Variant | antigen binding call
FRTRDFLV | no binding
YRTRDDVV | binds
YRTRDAWV | binds
YARADDGD | no binding
YAAETDVF | no binding
VKEKGDGS | no binding
VKGTGFLD | no binding
YRAKGALA | binds
YRAKGSLA | binds
ATGANAAV | no binding
AGGRSFVF | no binding
YEGRNVGV | no binding
VAGTGDLA | no binding
DEGGTDWD | no binding
YRAKGVGA | binds
YRAKGYGA | no binding
YRAKGAGA | binds
SARGGYWY | no binding
YRRRGAAY | binds
YRRKGAAY | binds
SRKEGAAY | no binding
YRKGGAAY | binds
YRKGGDLY | no binding
YRRGGAAY | binds

Variant | antigen binding call
DARGGAVY | no binding
STGRADWA | no binding
SEARSALV | no binding
DEGGTSGV | no binding
FKKGSYVF | no binding
DKEGGAAV | no binding
FKKGSAVV | binds
FKKGDAVS | no binding
FKKGSAAV | binds
VAGGDDVF | no binding
DEGKAAGS | no binding
YRRRGVSA | binds
YRRRGASA | binds
VTGRAALA | no binding
SERRDVLY | no binding
DRAGDDWA | no binding
VTETGSLV | no binding
DAKRDSAS | no binding
YRGRDSAS | binds
YRGGDDSS | no binding
YRGGDSAS | binds
SAKRDSAS | no binding
DRGRDDGS | no binding
VTGGDSAS | no binding

Variant | antigen binding call
FRGRDFVS | no binding
YRGRDSVS | binds
YRTRDSAS | binds
VEAGDDSA | no binding
SEARSDVY | no binding
YTEGDFAV | no binding
VGRGNVGV | no binding
YRGEGSAS | binds
DATGGDVD | no binding
SKTKSSSA | no binding
SKGASAWA | no binding
SKKRGASA | binds
SKERGDAA | no binding
SKKRGAWY | binds
SKKRGAWA | binds
SKKTGDLY | no binding
SEGRGAAA | no binding
SKERGDWY | no binding
SKGEGDWA | no binding
SKKRGAAA | binds
SEKGGSSA | no binding
VEKEGDGS | no binding
YAAKNDGA | no binding
YEGGADVV | no binding

Variant | antigen binding call
YRRGGSGY | binds
YRRGGAGY | binds
VAGTGDLY | no binding
VRERSSVD | no binding
VTTRAAVS | no binding
VRTRAAVD | binds
VRAGADVD | no binding
VRTRASVD | binds
VTTRASGD | no binding
YTAGSDGV | no binding
YKGRGYGA | binds
VKGEGYGA | no binding
VKGRGYGA | binds
VAGAGYGA | no binding
VRRGDAGY | binds
VKAKDAGY | no binding
VRRGDVGV | no binding
VRAKGAGY | binds
VRKKGYVY | no binding
VRRGDDVY | no binding
VEGGGSSV | no binding
DREEGDWA | no binding
VRGRDAVS | binds
VRGGDAVY chain 1 G44D | no binding

Variant | antigen binding call
VRGGDAAS | binds
VRGRDDSA | no binding
VEGGGAAS | no binding
VRGKAAVS | no binding
VAGGDAAA | no binding
VRGGDAVS | binds
VAGGDAVA | no binding
DRGGDAVA | no binding
VRGGDAVA | binds
VRGGDDGS | no binding
DTGTGDWV | no binding
SEEEGDAV | no binding
VKGAGDLA | no binding
VRRTDFVA | no binding
VGGTSDVA | no binding
VGGTDFVA | binds
VGGGADGA | no binding
